PubChem BioAssay (Tox21)
Several values for one entry are separate records, joined by “and”; a condition that tells them apart may be missing. Identical values can stand only once. Records with an inconclusive call do not appear. Some compounds were tested as several samples or in several runs, with calls that do not always agree. Activity calls are given as the source filed them. Calls come from the whole dose curve; as a rule, active = well fitted cell-killing curve with a large enough effect in the repeat runs; inconclusive = weak or mixed curves; inactive = no such curve, though single readings can be large or run the other way.

Assay: qHTS assay to identify small molecule agonists of the peroxisome proliferator-activated receptor delta (PPARd) signaling pathway - cell viability counter screen (AID 743211); note: nearly all actives have a fitted effect of over 55% in size
Conditions: PPARd-bla HEK293H viability, CellTiter-Glo luminescence, 17 h; series mostly up to 62.6 µM; activity change, negative = cytotoxicity: at the top concentration
Outline: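 Tox21 library compounds, delivered in DMSO, were incubated 17 h with PPARd-bla HEK293H cells; cytotoxicity was taken from CellTiter-Glo luminescence read 30 min after reagent addition.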
% is set by controls: 0 for no effect and ±100 for the full control effect; potency is the fitted concentration of half-maximal effect.

SMILES	Potency	activity change, negative = cytotoxicity
COC(=O)[C@H]1[C@H]2C[C@@H]3c4[nH]c5cc(OC)ccc5c4CCN3C[C@H]2C[C@@H](OC(=O)c2cc(OC)c(OC)c(OC)c2)[C@@H]1OC	17.9 µM (active)	–
NCCCCCC(=O)O	–	2.43% (inactive)
O=Nc1ccc(Nc2ccccc2)cc1	43.9 µM (active) and 38.9 µM (active)	–
O=c1n(CC2CO2)c(=O)n(CC2CO2)c(=O)n1CC1CO1 (stereo unspecified)	inactive	–
CCC(=O)/C=C/C1C(C)=CCCC1(C)C (stereo unspecified)	inactive	–
NC(N)=Nc1nc(CSCC/C(N)=N/S(N)(=O)=O)cs1	inactive	–
CC(=O)CC(C)=O	–	-1.96% [at 81.1 µM] (inactive)
CCCCCC(=O)O[C@]1(C(C)=O)CC[C@H]2[C@@H]3CCC4=CC(=O)CC[C@]4(C)[C@H]3CC[C@@]21C	48.6 µM (active) and 29.8 µM (active)	–
CC(=O)OCC1=C(C(=O)O)N2C(=O)[C@@H](NC(=O)Cc3cccs3)[C@H]2SC1	–	3.05% (inactive)
Cc1occc(=O)c1OC(=O)C(C)C	–	-0.877% (inactive)
C=C(C)C1CC=C(C)C(OC(C)=O)C1 (stereo unspecified)	inactive	–
Cc1scc2c1N(C(=O)CN1CCN(C)CC1)c1ccccc1NC2=O	–	0.217% (inactive)
O=S(=O)(O)c1ccc2nc(-c3ccccc3)[nH]c2c1	8.29 µM (active)	–
CCCCCCCCCCCC[N+](C)(C)C	54.9 µM (active) and 49 µM (active)	–
Cc1cc(C2(c3cc(C)c(O)cc3C)OS(=O)(=O)c3ccccc32)c(C)cc1O	inactive	–
CC[C@@H](N)CO	–	-5.5% [at 81.1 µM] (inactive)
Nc1cc(S(=O)(=O)O)cc2cc(S(=O)(=O)O)cc(O)c12	inactive	–
CC(=O)O[C@]1(C(C)=O)CC[C@H]2[C@@H]3C[C@H](C)C4=CC(=O)CC[C@]4(C)[C@H]3CC[C@@]21C	inactive	–
c1ccc2n[nH]nc2c1	–	0.117% (inactive)
CCc1ccc(C(c2ccc(CC)cc2)C(Cl)Cl)cc1	inactive	–
CCn1c2ccccc2c2cc(N)ccc21	inactive	–
CCN(CC)C(=O)Nc1ccc(OCC(O)CNC(C)(C)C)c(C(C)=O)c1 (stereo unspecified)	–	-6.62% (inactive)
Cc1cc(C(C)(C)C)c(O)c(C(C)(C)C)c1	43.8 µM (active) and inactive	–
NNCCc1ccccc1	inactive	–
CC(C)(C)NC(=O)[C@@H]1CN(Cc2cccnc2)CCN1C[C@@H](O)C[C@@H](Cc1ccccc1)C(=O)N[C@H]1c2ccccc2C[C@H]1O	inactive	–
CC(C)CCOCc1ccccc1	–	-1.94% (inactive)
